The test system of one assay is CRL-7250. In words: Cytotoxic Profiling of Annotated Libraries Using Quantitative High-Throughput Screening (AID 1296008). For max response: % is set by controls: 0 for no effect and ±100 for the full control effect. The following applies: Five cell lines viability, CellTiter-Glo ATP luminescence, 48-72 h; max response: hits give low values. A digest of the protocol:
(§1)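 Compounds were pin-transferred onto cells and incubated 48 or 72 hr at 37 degree Celsius, 95% humidity. CellTiter-Glo was added, plates sat 10 min at room temperature, then ATP-coupled luminescence was imaged as the viability read-out.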

In the next assay the test system is HEK293. The description is as above. The following applies: Five cell lines viability, CellTiter-Glo ATP luminescence, 48-72 h; max response: hits give low values. In a few lines:
as §1

For another assay, the system named is HaCat. The assay is described as above. The following applies: Five cell lines viability, CellTiter-Glo ATP luminescence, 48-72 h; max response: hits give low values. A digest of the protocol:
as §1

In a further assay the test system is PC49. Put plainly: qHTS profiling for inhibitors of Plasmodium falciparum proliferation (AID 504749). The following applies: P. falciparum in erythrocytes, SYBR Green DNA, 72 h; series mostly up to 28.7 µM. In a few lines:
(§2)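 Fluorescence of SYBR Green-bound parasite DNA, read at 485/535 nm, served as the growth measure. Infected erythrocytes were cultured with compound 72 h; artemisinin (0.29 uM) and DMSO wells defined the normalization range.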

Another assay has as its system SC27B. Described as above. The following applies: P. falciparum in erythrocytes, SYBR Green DNA, 72 h; series mostly up to 28.7 µM. In a few lines:
as §2

The next assay concerns TAB109. Described as above. The following applies: P. falciparum in erythrocytes, SYBR Green DNA, 72 h; series mostly up to 28.7 µM. A digest of the protocol:
as §2

In another assay the test system is TAB113. The assay is described as above. The following applies: P. falciparum in erythrocytes, SYBR Green DNA, 72 h; series mostly up to 28.7 µM. A digest of the protocol: as §2
A further assay concerns TAB165. Described as above. The following applies: P. falciparum in erythrocytes, SYBR Green DNA, 72 h; series mostly up to 28.7 µM. A digest of the protocol:
as §2

The test system of the next assay is W2. Described as above. The following applies: P. falciparum in erythrocytes, SYBR Green DNA, 72 h; series mostly up to 28.7 µM. In a few lines: as §2
Another assay relates to KB-3-1. Put plainly: Cytotoxic Profiling of Annotated Libraries Using Quantitative High-Throughput Screening (AID 1296008). For max response: % is set by controls: 0 for no effect and ±100 for the full control effect. The following applies: Five cell lines viability, CellTiter-Glo ATP luminescence, 48-72 h; max response: hits give low values. A digest of the protocol:
as §1

This is an account of results in PubChem BioAssay (NCATS).

Values joined by “and” are separate entries in the source; they are usually repeats but may differ in a detail not shown here. Equal entries are not always repeated. Inconclusive results are not listed. A structure can be active in one record and inactive in another. Values without a mark were called inactive. Active and inactive are the calls of the source. Calls come from the whole dose curve; as a rule, active = well fitted inhibition curve with a large enough effect; inconclusive = small, poorly fitted or top-dose-only effect; inactive = flat fitted curve, though single readings scatter.
Note: nearly all actives have a fitted effect of over 60% in size.
Potency is the fitted concentration of half-maximal effect.

Take `N#CC(=C(N)Sc1ccccc1N)C(C#N)=C(N)Sc1ccccc1N`: the max response with CRL-7250 was -7.68%.
On to `CCNc1cc(NC2CCC(O)CC2)nc(Nc2ccc3c(ccn3Cc3ccccc3)c2)n1` (configuration not stated), for which the max response in the assay on CRL-7250 is 1.87%. The Potency in the assay with HEK293 is 20.9 µM (active). In addition, the result with HaCat was inactive.
In the case of `CO[C@H]1C[C@@H]2CC[C@@H](C)[C@@](O)(O2)C(=O)C(=O)N2CCCC[C@@H]2C(=O)O[C@H]([C@H](C)C[C@@H]2CC[C@H](OCCO)[C@H](OC)C2)CC(=O)[C@H](C)C=C(C)[C@@H](O)[C@@H](OC)C(=O)[C@H](C)C[C@H](C)C=CC=CC=C1C`, the max response in the assay on CRL-7250 is -75.3%; in the assay with HaCat it was -15.8%. In the assay with HEK293, the Potency was 0.0017 µM (active).
Consider `CCCNC(=O)NS(=O)(=O)c1ccc(Cl)cc1`, for which the molecule was classed as inactive in the assay with PC49, in the assay on TAB109, with CRL-7250, in the assay with HEK293 and with HaCat. For the same molecule, the Potency entry in the assay with SC27B, in the assay on TAB113, with TAB165 and in the assay with W2 was “inactive” in each case. In addition, the max response with CRL-7250 is -0.307%; in the assay with HEK293, -0.916%; in the assay on HaCat, -1.01%; in the assay with KB-3-1, -1.87% and 8.57%.
Consider `CN(C)CCC(c1ccccc1)c1ccccn1` (configuration not stated), for which the Potency result with SC27B, in the assay on TAB113 and with TAB165 was “inactive” in each case. Further, in the assay with W2, the Potency is 4.26 µM (active). Further, the max response in the assay on CRL-7250 is -4.39%; with HEK293 it was -3.33%; in the assay on KB-3-1, -8.17% and 1.69%. The molecule was called inactive in the assay with HEK293 and in the assay on HaCat.
On to `COc1ncc(-c2ccc3nccc(-c4ccnnc4)c3c2)cc1NS(=O)(=O)c1ccc(F)cc1F`, for which the max response with CRL-7250 was -92.9%; in the assay with HEK293 it was -126%; with HaCat, -157%. For the same molecule, the Potency with HEK293 is 0.0206 µM (active); in the assay on HaCat it was 6.5 nM (active); in the assay on KB-3-1, 590 nM (active) and 103 nM (active).
For the molecule `O=C1NC(=O)C(=Cc2ccc3c(c2)OC(F)(F)O3)S1`, the max response in the assay with CRL-7250 is -15.6%; in the assay on HEK293, -24.8%; with HaCat it was -0.402%.
In the case of `COc1ccccc1N1CCN(CCCNc2cc(=O)n(C)c(=O)n2C)CC1`, the molecule was classed as inactive in the assay with PC49, with TAB109, in the assay on CRL-7250, in the assay on HEK293 and in the assay with HaCat. Further, the Potency entry in the assay on SC27B, with TAB113, with TAB165 and in the assay with W2 was “inactive” each time. In addition, the max response is -0.41% in the assay on CRL-7250; 10% and -5.34% and -7.87% with KB-3-1.
Consider `CCc1ccc(OCc2ccccc2C(=O)Nc2ccc3nc(C)cc(N)c3c2)cc1`, for which the Potency was 10.5 µM (active) in the assay with CRL-7250, 8.33 µM (active) in the assay on HEK293 and 11800 nM (active) in the assay on HaCat.
With `CC[C@]1(O)C[C@@H]2CN(CCc3c([nH]c4ccccc34)[C@@](C(=O)OC)(c3cc4c(cc3OC)N(C=O)[C@@H]3C45CCN4CC=C[C@](CC)([C@H]45)[C@@H](OC(C)=O)[C@]3(O)C(=O)OC)C2)C1` (some centres not stated), in the assay with CRL-7250, the max response is -20.2%.
`N[C@H](CSC(c1ccccc1)(c1ccccc1)c1ccccc1)C(=O)O`: in the assay with CRL-7250, the max response is -7.2%. For the same molecule, the Potency in the assay with HEK293 is 9.35 µM (active). In addition, the call in the assay with HaCat was inactive.
Turning to `Cc1ccccc1C(C(=O)NC1CCCCC1)N(C(=O)Cn1ccnc1C)c1cccc(F)c1` (configuration not stated), the max response in the assay on CRL-7250 is -5.16%; in the assay with HEK293 it was -0.939%; with KB-3-1 it was 1.35% and 1.14%. The outcome with CRL-7250 and in the assay with HaCat was inactive.
Consider `O=C(Nc1cccc(Br)c1)c1cccc(S(=O)(=O)N2CCCCCC2)c1`, for which the Potency in the assay on CRL-7250 is 23.1 µM (active); in the assay on HEK293 it was 13.2 µM (active) and 9.2 µM (active). Also, the max response with HaCat is 4.06% and -1.39%.
As to `C=C1C(=O)[C@@]23C(CC[C@@H]1[C@H]2O)[C@@]12CO[C@]3(O)[C@@H](O)[C@@H]1C(C)(C)CC[C@@H]2O` (some centres not stated), the Potency is 18.4 µM (active) in the assay on CRL-7250; 13.2 µM (active) and 8.2 µM (active) in the assay on HEK293.
For `C[C@@H](O)[C@H]1C(=O)N2C(C(=O)O)=C(S[C@@H]3CN[C@H](C(=O)N(C)C)C3)[C@H](C)[C@H]12`, the result in the assay with PC49, with TAB109, in the assay with CRL-7250, in the assay on HEK293 and in the assay on HaCat was inactive. Further, the Potency result in the assay on SC27B, in the assay with TAB113, with TAB165 and in the assay with W2 was “inactive” in each case. Further, the max response was 3.74% with CRL-7250, -2.71% in the assay with HaCat and -4.18% with KB-3-1.
On to `COc1ccc(C2CC(c3ccccc3)=NN2c2ccc(S(N)(=O)=O)cc2)cc1` (configuration not stated), for which the Potency with CRL-7250 was 10.5 µM (active). The max response with CRL-7250 is -2.01%; in the assay with HaCat, 3.54% and 1.7%; in the assay on KB-3-1, -15.8%.
For the molecule `O=C(NCc1ccncc1)C12C[C@H]3C[C@@H](C1)CC(c1ccc(Cl)cc1)(C3)C2`, in the assay on CRL-7250, the max response was -10.8%. The Potency with HEK293 is 10.5 µM (active).
In the case of `CCOC(=O)C1=C(N)Oc2ccc(Br)cc2C1C(C#N)C(=O)OCC` (configuration not stated), the max response in the assay with CRL-7250 was 2.39% and -0.818% and 2%; in the assay on HEK293 it was -11.5% and -3.28%; in the assay with HaCat, -16.4%; in the assay with KB-3-1, -1.43%. In addition, the molecule was called inactive with HEK293, in the assay with HaCat and with KB-3-1.
In the case of `NC(=O)c1ccc2nc(-c3ccc(Oc4ccc(Cl)cc4)cc3)[nH]c2c1`, in the assay with CRL-7250, the max response is -25.5% and the outcome was inactive. In the assay with HaCat, the max response is -0.499% and the outcome was inactive.
For the molecule `O=C(CCN1CCN(C(=O)OCc2cc(Cl)cc(Cl)c2)CC1)c1ccc2[nH]c(=O)oc2c1`, the max response was -14.6% with CRL-7250; -21.4% in the assay on HEK293; -8.98% and -29.3% in the assay on HaCat; -3.38% and 0.622% in the assay with KB-3-1. For the same molecule, in the assay on CRL-7250, the molecule was classed as inactive. Besides, the Potency in the assay on HEK293 is 9.2 µM (active).
As for `Oc1ccc(C2CCN(c3ccnc4ccccc34)CC2)cc1O`, the Potency with CRL-7250 was 4.69 µM (active); with HEK293 it was 13.2 µM (active). In addition, in the assay with HaCat, the max response was -4.14%.
Take `CC(C)(C)Cn1c(N)nc2ccc(-c3[nH]c(C(C)(C)C)nc3-c3ccc(F)cc3)nc21`: the max response in the assay on CRL-7250 is -25.6% and -19.9%. Besides, the Potency is 11.6 µM (active) in the assay with HEK293; 5.9 µM (active) and 4.61 µM (active) in the assay with HaCat.
